In PubChem BioAssay:
Values without a mark were called inactive. The source made the active and inactive calls. Unless noted, no stated cut-off is given here; in the data, active means inhibition above about 44%; inactive means the rest.

Target: Steroidogenic factor 1 (Homo sapiens) (UniProt Q13285)
Experiment: inverse agonism at SF1 nuclear receptor – cell-based, luminescence, high throughput, counter-screen for LRH-1 inverse agonist project (AID 651614);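 further: cells cotransfected with StAR promoter reporter and SF1 expression vector; 0% = vehicle on cells with receptor and 100% = vehicle on cells lacking receptor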
Settings: cell-based SF1 luciferase reporter, at 3.6 µM, stronger effect = higher value

Chain of Steroidogenic factor 1 (Homo sapiens) (Q13285 whole entry, looked up): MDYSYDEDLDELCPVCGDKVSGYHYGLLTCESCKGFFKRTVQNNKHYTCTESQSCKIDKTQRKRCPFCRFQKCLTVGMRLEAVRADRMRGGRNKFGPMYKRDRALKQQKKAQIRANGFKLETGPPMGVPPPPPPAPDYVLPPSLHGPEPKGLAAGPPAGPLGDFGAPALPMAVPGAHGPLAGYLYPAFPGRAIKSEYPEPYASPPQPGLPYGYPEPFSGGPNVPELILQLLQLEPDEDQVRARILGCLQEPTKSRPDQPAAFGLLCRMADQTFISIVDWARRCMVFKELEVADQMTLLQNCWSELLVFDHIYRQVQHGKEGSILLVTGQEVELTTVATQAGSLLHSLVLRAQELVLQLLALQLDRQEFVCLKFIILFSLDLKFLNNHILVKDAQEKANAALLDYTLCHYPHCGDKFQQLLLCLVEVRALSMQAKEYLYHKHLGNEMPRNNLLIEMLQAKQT

| Compound | inhibition |
| --- | --- |
| CCN(CC)C1=NC(=[N+](CC)CC)c2ccccc21 | 74.5% (active) |
| O=Cc1cn(Cc2cccc([N+](=O)[O-])c2)c2ccccc12 | 80.3% (active) |
| N#Cc1ccc(Cn2cc(C=O)c3ccccc32)cc1 | 42.4% |
| CCN1CCN(c2cc(N3CCCC3)c([N+](=O)[O-])cc2F)CC1 | 46.4% (active) |
| N#CCCn1cc(C(=O)Nc2ccccc2Cl)c(-c2ccc([N+](=O)[O-])cc2)n1 | 59.8% (active) |
| O=C1Nc2ccccc2/C1=C/c1cnc[nH]1 | 40.8% |
| Cc1ccccc1-n1c(/C=C/c2ccccn2)nc2ccccc2c1=O | 52% (active) |
| Cc1ccc2c(C)c3ccc4ccccc4c3c[n+]2c1 | 39.4% |
| O=[N+]([O-])c1cc(F)c(N2CCCCCC2)cc1N1CCNCC1 | 54.7% (active) |
| CCOC(=O)c1c(C)n(CC(O)CN2CCOCC2)c2cc(Br)c(OC)cc12 (configuration not stated) | 47.9% (active) |
| N#CCCn1cc(C(=O)Nc2ccccc2Br)c(-c2ccc([N+](=O)[O-])cc2)n1 | 51.6% (active) |
| CCOC(=O)[C@]12Cc3c(cc(OC)c(OC)c3OC)[C@H]1N(C1CCCCC1)C(=O)c1ccccc12 | 46.2% (active) |
| COC(=O)COc1cc(C)cc2oc(=O)c3c(c12)CCCC3 | 50.6% (active) |
| COc1ccc2c(c1)/C(=C/c1cnc[nH]1)C(=O)N2 | 72.9% (active) |
| O=c1[nH]c2ccccc2n1C1CCN(Cc2ccc(-c3[nH]c4cc5ncnc5cc4nc3-c3ccccc3)cc2)CC1 | 44% (active) |
| CCOC(=O)[C@]12Cc3cc(C)ccc3[C@H]1N(C1CCCCC1)C(=O)c1ccccc12 | 71.5% (active) |
| CC1CCN(C(=O)CCl)CC1 | 57% (active) |
| COc1cccc2c1C(=O)c1c(O)c3c(c(O)c1C2=O)CC(O)(C(C)=NO)CC3OC1CC(N)C(O)C(C)O1 (configuration not stated) | 62.3% (active) |
| NC(Cc1ccc(F)cc1)c1csc(Nc2ncccn2)n1 (configuration not stated) | 38.9% |
| CN1C(=O)C(=Cc2ccc(N3CCCCCC3)cc2)C(=O)N(C)C1=O | 48.1% (active) |
| COc1cc2c(cc1OC)C1C(=O)c3ccc4c(c3OC1CO2)CC(C(C)C)O4 (configuration not stated) | 73.1% (active) |
| CCOC(=O)[C@]12Cc3cc(C)ccc3[C@H]1N(C1CCCCC1)C(=O)c1cc(OC)ccc12 | 78.2% (active) |
| CCOC(=O)[C@]12Cc3cc(OC)ccc3[C@H]1N(C1CCCCC1)C(=O)c1ccccc12 | 42.2% |
| CC(=O)O[C@H]1C(=O)[C@@]2(C)C([C@H](OC(=O)c3ccccc3)[C@]3(O)C[C@H](OC(=O)[C@H](O)[C@@H](NC(=O)Cc4ccccc4)c4ccccc4)C(C)=C1C3(C)C)[C@]1(OC(C)=O)CO[C@@H]1C[C@@H]2O (some centres not stated) | 54.9% (active) |
| COC(=O)C(C)Oc1cc(C)cc2oc(=O)c3c(c12)CCCC3 (configuration not stated) | 55.9% (active) |
| CC(C)(C)c1ccc(CSc2cnn(C(C)(C)C)c(=O)c2Cl)cc1 | 63.8% (active) |
| CCOC(=O)[C@]12Cc3ccccc3[C@H]1N(C1CCCCC1)C(=O)c1cc(OC)ccc12 | 58.9% (active) |
| COC1/C=C/C=C(\C)Cc2cc(O)c(Cl)c(c2)N(C)C(=O)CC(OC(=O)C(C)C)C2(C)OC2C(C)C2CC1(O)NC(=O)O2 (configuration not stated) | 62.5% (active) |
| N#Cc1c(Br)n(C2OC(CO)C(O)C2O)c2ncnc(N)c12 (configuration not stated) | 63.2% (active) |

Tested on: not listed separately
Experiment: compounds suppressing VP16-driven luciferase signal – cell-based, luminescence, high throughput, counter-screen for LRH-1 inverse agonist project (AID 651615; in the data active means inhibition above about 33%)
Settings: Gal4-VP16 luciferase reporter cells, at 3.6 µM, stronger effect = higher value

| Compound | inhibition |
| --- | --- |
| CCN(CC)C1=NC(=[N+](CC)CC)c2ccccc21 | 85.6% (active) |
| O=Cc1cn(Cc2cccc([N+](=O)[O-])c2)c2ccccc12 | 14.4% |
| N#Cc1ccc(Cn2cc(C=O)c3ccccc32)cc1 | 1.97% |
| CCN1CCN(c2cc(N3CCCC3)c([N+](=O)[O-])cc2F)CC1 | 15.6% |
| N#CCCn1cc(C(=O)Nc2ccccc2Cl)c(-c2ccc([N+](=O)[O-])cc2)n1 | -6.5% |
| O=C1Nc2ccccc2/C1=C/c1cnc[nH]1 | -10.7% |
| Cc1ccccc1-n1c(/C=C/c2ccccn2)nc2ccccc2c1=O | 5.08% |
| Cc1ccc2c(C)c3ccc4ccccc4c3c[n+]2c1 | 78% (active) |
| O=[N+]([O-])c1cc(F)c(N2CCCCCC2)cc1N1CCNCC1 | 9.46% |
| CCOC(=O)c1c(C)n(CC(O)CN2CCOCC2)c2cc(Br)c(OC)cc12 (configuration not stated) | -12.2% |
| N#CCCn1cc(C(=O)Nc2ccccc2Br)c(-c2ccc([N+](=O)[O-])cc2)n1 | 1.09% |
| CCOC(=O)[C@]12Cc3c(cc(OC)c(OC)c3OC)[C@H]1N(C1CCCCC1)C(=O)c1ccccc12 | 89.3% (active) |
| COC(=O)COc1cc(C)cc2oc(=O)c3c(c12)CCCC3 | -11.3% |
| COc1ccc2c(c1)/C(=C/c1cnc[nH]1)C(=O)N2 | 11.2% |
| O=c1[nH]c2ccccc2n1C1CCN(Cc2ccc(-c3[nH]c4cc5ncnc5cc4nc3-c3ccccc3)cc2)CC1 | 25% |
| CCOC(=O)[C@]12Cc3cc(C)ccc3[C@H]1N(C1CCCCC1)C(=O)c1ccccc12 | 88.4% (active) |
| CC1CCN(C(=O)CCl)CC1 | -7.83% |
| NC(Cc1ccc(F)cc1)c1csc(Nc2ncccn2)n1 (configuration not stated) | 49.8% (active) |
| CN1C(=O)C(=Cc2ccc(N3CCCCCC3)cc2)C(=O)N(C)C1=O | -4.85% |
| COc1cc2c(cc1OC)C1C(=O)c3ccc4c(c3OC1CO2)CC(C(C)C)O4 (configuration not stated) | 65.5% (active) |
| CCOC(=O)[C@]12Cc3cc(C)ccc3[C@H]1N(C1CCCCC1)C(=O)c1cc(OC)ccc12 | 87.9% (active) |
| CCOC(=O)[C@]12Cc3cc(OC)ccc3[C@H]1N(C1CCCCC1)C(=O)c1ccccc12 | 87.4% (active) |
| CC(=O)O[C@H]1C(=O)[C@@]2(C)C([C@H](OC(=O)c3ccccc3)[C@]3(O)C[C@H](OC(=O)[C@H](O)[C@@H](NC(=O)Cc4ccccc4)c4ccccc4)C(C)=C1C3(C)C)[C@]1(OC(C)=O)CO[C@@H]1C[C@@H]2O (some centres not stated) | 36.1% (active) |
| COC(=O)C(C)Oc1cc(C)cc2oc(=O)c3c(c12)CCCC3 (configuration not stated) | -29.8% |
| CC(C)(C)c1ccc(CSc2cnn(C(C)(C)C)c(=O)c2Cl)cc1 | 57.7% (active) |
| CCOC(=O)[C@]12Cc3ccccc3[C@H]1N(C1CCCCC1)C(=O)c1cc(OC)ccc12 | 85.2% (active) |
| COC1/C=C/C=C(\C)Cc2cc(O)c(Cl)c(c2)N(C)C(=O)CC(OC(=O)C(C)C)C2(C)OC2C(C)C2CC1(O)NC(=O)O2 (configuration not stated) | 32.6% (active) |
| N#Cc1c(Br)n(C2OC(CO)C(O)C2O)c2ncnc(N)c12 (configuration not stated) | 48.6% (active) |
